According to PubChem BioAssay (NCI):
The panel holds about 83,000 compounds, 20% with a hit somewhere; the sample as a whole holds those more often.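 In brief: 96-well plates, 48 h treatment, single concentration, percent growth endpoint.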 Unmarked numbers belong to inactive results. Calls of active or inactive are those of the source. Rule for the calls: active = growth percent below 10; inactive = the rest.

How the values were obtained:
Test in all cases: NCI-60 one-dose screen, 48 h (100 = growth as untreated, 0 = no growth, -100 = all killed)
Conditions in all cases: 10 µM unless noted
T-47D breast = test system: T-47D breast
BT-549 breast = test system: BT-549 breast
SW-620 colon = test system: SW-620 colon
MCF7 breast = test system: MCF7 breast
HCT-116 colon = test system: HCT-116 colon
HCC-2998 colon = test system: HCC-2998 colon
KM12 colon = test system: KM12 colon
MDA-MB-435 melanoma = test system: MDA-MB-435 melanoma

Structure (SMILES) | growth (T-47D breast) | growth (BT-549 breast) | growth (SW-620 colon) | growth (MCF7 breast) | growth (HCT-116 colon) | growth (HCC-2998 colon) | growth (KM12 colon) | growth (MDA-MB-435 melanoma)
O=C(Nc1cccc(-c2nc(-c3ccc(NC(=O)c4cccs4)cc3Cl)no2)c1)Nc1ccc(NC(=O)C2CC2)c(C(F)(F)F)c1 | -50.2% (active) | -19.1% (active) | -49.9% (active) | -40% (active) | 1.27% (active) | -55% (active) | -65.5% (active) | 
CC(=O)Nc1ccc(NC(=O)Nc2cccc(-c3nc(-c4ccc(NC(=O)c5cccs5)cc4Cl)no3)c2)cc1C(F)(F)F | -59.4% (active) | -26.7% (active) | -51.3% (active) | -58.1% (active) | -22.2% (active) | -65.1% (active) | -50.1% (active) | 
COc1cc(C2=NN(C(C)=O)C(c3ccc(N4CCOCC4)cc3)C2)cc(OC)c1OC (stereo not drawn) | 97.1% | 92.2% | 105% | 96.3% | 95.7% | 107% | 106% | 
COC(=O)c1c(C(=O)OC)c2n(CC(=O)Nc3cccc4cccnc34)c3ccccc3n2c1C(=O)c1ccc(C)cc1 | 83.4% | 110% | 95.1% | 93.4% | 49.5% | 103% | 109% | 
C#C[C@]1(O)CC[C@H]2[C@@H]3CC=C4c5sc(-c6ccc(OC)cc6)nc5CC[C@]4(C)[C@H]3CC[C@@]21C | 73.6% | 47% | 51.3% | 27.6% | 59.9% | 90.1% | 60% | 
COc1cc(/C=C/C(=O)c2ccc(N3CCN(C)CC3)cc2)ccc1F | 44.4% |  | 33% | 24.9% | 27.8% | 73% | 36.7% | 54.7%
CC(=O)Nc1ccc(NC(=O)Nc2cccc(-c3nc(-c4ccc(NC(=O)c5cccnc5)cc4Cl)no3)c2)cc1C(F)(F)F | -43.7% (active) | -29.9% (active) | -62.8% (active) | -61.3% (active) | -47.4% (active) | -77.6% (active) | -46.2% (active) | 
O=C(NCCCCCCNC(=O)c1c2c(nc3ccccc13)-c1cccnc1SC2)c1c2c(nc3ccccc13)-c1cccnc1SC2 | 79.7% |  | 39.2% | 76.1% | 66.3% | 44.6% | 74.7% | 56.8%
CC(=O)Nc1nc2c(s1)C1=CC[C@H]3[C@@H]4CC[C@H](C(C)=O)[C@@]4(C)CC[C@@H]3[C@@]1(C)CC2 | 68% | 62.3% | 82.3% | 20.6% | 60.4% | 96.9% | 47.7% | 
CCOC(=O)Nc1ccc(-c2nc(-c3cccc(O)c3)c(-c3ccnc(Br)c3)[nH]2)cc1 | 14% | 35.4% | 28.2% | 13.9% | 19.2% | 56.2% | 22.3% | 
COc1ccc(-c2cc(-c3ccc(Cl)cc3)nc3nc(N)nn23)cc1 |  | 92.3% | 104% | 89.9% | 98.8% | 100% | 99.7% | 102%
Cc1csc(Nc2cccc(Nc3nc(C)cs3)c2)n1 |  | 73.7% | 88.6% | 73.3% | 56.5% | 90.3% |  | 82.1%
CCOC(=O)c1c(NC(=O)c2ccc(F)cc2F)sc2c1CCC(=O)C2 |  | 94.2% | 69.7% | 93.4% | 96.5% | 107% | 90.9% | 98.9%
CSc1nccc(-c2c(-c3ccc(F)c(OCc4ccc(F)cc4)c3)nc3sccn23)n1 |  | 71.3% | 48.9% | 65% | 51.3% | 93.4% | 80.1% | 59.7%
Oc1ccc(CSc2nnc(-c3ccccc3)o2)c2cccnc12 |  | 29.4% | 14.5% | 9.21% (active) | 16.6% | 37.6% | 17.3% | 21.8%
NNC(=O)c1sc2nc(-c3cnccn3)cc(-c3cccs3)c2c1N |  | 101% | 110% | 84.6% | 99.3% | 100% | 92.6% | 100%
CC1CCc2c(sc3nc(SCC(=O)N/N=C/c4cccc(O)c4O)n(-c4ccccc4)c(=O)c23)C1 (stereo not drawn) |  | 127% | 85.4% | 88.3% | 85.8% | 104% | 88.9% | 88.4%
COc1ccc([C@H]2[C@H](O)C(=O)N2c2cc(OC)c(OC)c(OC)c2)cc1 |  | -2.44% (active) | 20.3% | 12.4% | 0.54% (active) | 16.3% | 18.8% | -12.9% (active)
Cc1cccc(NC(c2cc3cccc4ccc5cccc2c5c43)c2nnnn2C(C)(C)C)c1C (stereo not drawn) |  | 99.2% | 93.7% | 66.9% | 70.5% | 99.6% | 95.8% | 93%
Cc1ccccc1/C=C/c1nn2c(-c3ccoc3C)nnc2s1 |  | 111% |  | 83.9% | 106% | 108% | 105% | 96.3%
COCCOc1ccc(-c2csc(NC(=O)CN3CCN(CCO)CC3)n2)cc1NS(=O)(=O)c1cccc2c(N(C)C)cccc12 |  | 96.1% | 93.4% | 93.6% | 10.8% | 91.3% |  | 83%
COc1ccc(-c2nc3cc(Cl)c(Cl)cc3n2CC(=O)N=Nc2c(O)[nH]c3ccc(Cl)cc23)cc1 |  | 25.8% |  | 40% | 7.71% (active) | 29.8% | 59% | 16.9%
CC(C)(C)CC(C)(C)n1nnnc1C(Nc1ccccc1)c1cc2cccc3ccc4cccc1c4c32 (stereo not drawn) |  | 130% | 82.3% | 61.6% | 45.1% | 90.8% |  | 83.6%
NCCN1CCN(c2nc(-c3ccccc3)nc3nc(-c4ccccc4)oc23)CC1 |  | 92.5% | -55% (active) | -88.3% (active) | -82.2% (active) | -14.4% (active) | -55.4% (active) | -77.6% (active)
COc1ccc([C@@H]2[C@@H](O)C(=O)N2c2cc(OC)c(OC)c(OC)c2)cc1 |  | -13.4% (active) |  | 11.9% | 3.82% (active) | 21.8% | 14% | -28.6% (active)
COc1ccc(-c2nnc(SCc3ccc(O)c4ncccc34)o2)cc1 |  | 35.7% | 17.7% | 14.9% | 23.1% | 45.2% | 15.7% | 24%
CCCCCCCCNC(=O)c1ccc(Cn2c(CCCC)nc3c(N)nc4ccccc4c32)cc1 |  | 92.7% | -39.6% (active) | -78% (active) | -84.2% (active) | 15.5% | 42.1% | -83.1% (active)
COc1ccc(N)cc1C(=O)Nc1cccc(-c2cc(=O)c3c(OC)c(OC)c(OC)cc3o2)c1 |  | 51.2% | 91.4% | 45.2% | 65.5% | 55.3% | 63.6% | 77.4%
O=C(Nc1cc(Cl)cc(Cl)c1)Nc1ccc2oc(=O)ccc2c1 |  | 29% | 17.3% | 5.48% (active) | 1.36% (active) | 27.3% | 11.5% | 13.9%
O=S(=O)(Nc1cc(Cl)cc(Cl)c1)c1ccc(-c2cnc(C3CC3)o2)cc1 |  | 58.4% | 26.1% | 20.9% | 31.3% | 56.7% | 24.2% | 
